Experimental data: PubChem BioAssay (Tox21)
Results filed as inconclusive are left out. Entries that show only a call come without a potency. Active and inactive are the calls of the source. Calls follow the shape of the full dose curve.

biological target: Vitamin D3 receptor (Homo sapiens) (UniProt P11473); assay: qHTS assay to identify small molecule agonists of the vitamin D receptor (VDR) signaling pathway (AID 743222); details: HEK293T VDR-UAS-bla, beta-lactamase FRET ratio, 16 h; series mostly up to 63.5 µM
Description: National Center for Advancing Translational Sciences [NCATS]
NIH Chemical Genomics Center [NCGC]
U.S. Environmental Protection Agency [EPA]
National Institutes of Environmental Health Sciences [NIEHS]
National Toxicology Program [NTP]
U.S. Food and Drug Administration [FDA]
The vitamin D receptor (VDR), a member of nuclear hormone receptor superfamily, plays a critical role in calcium homeostasis and bone metabolism. It is also involved in cell differentiation and growth, and thrombogenicity.
Tox21 Assay Protocol Summary:
VDR-bla cells were dispensed at 2,000 cells/6 uL/well into black wall/clear-bottom 1536-well plates using a Multidrop Combi (Thermo Fisher Scientific, Waltham, MA) dispenser. After the assay plates were incubated at a 37C and 5% CO2 for 4 h, 23 nL of compounds dissolved in DMSO, positive controls or DMSO only was transferred to the assay plate by a Pintool station (Kalypsys, San Diego, CA). The plates were incubated at 37C and 5% CO2 for 16 h. After 1 uL of LiveBLAzerTM B/G FRET substrate was added using a Bioraptr Flying Reagent Dispenser (FRD) workstation (Beckman Coulter, Indianapolis, IN, USA), the plates were incubated at room temperature for 2 h, and fluorescence intensity was measured by an Envision plate reader (PerkinElmer, Shelton, CT).

Sequence of Vitamin D3 receptor (Homo sapiens) (P11473 whole entry, looked up): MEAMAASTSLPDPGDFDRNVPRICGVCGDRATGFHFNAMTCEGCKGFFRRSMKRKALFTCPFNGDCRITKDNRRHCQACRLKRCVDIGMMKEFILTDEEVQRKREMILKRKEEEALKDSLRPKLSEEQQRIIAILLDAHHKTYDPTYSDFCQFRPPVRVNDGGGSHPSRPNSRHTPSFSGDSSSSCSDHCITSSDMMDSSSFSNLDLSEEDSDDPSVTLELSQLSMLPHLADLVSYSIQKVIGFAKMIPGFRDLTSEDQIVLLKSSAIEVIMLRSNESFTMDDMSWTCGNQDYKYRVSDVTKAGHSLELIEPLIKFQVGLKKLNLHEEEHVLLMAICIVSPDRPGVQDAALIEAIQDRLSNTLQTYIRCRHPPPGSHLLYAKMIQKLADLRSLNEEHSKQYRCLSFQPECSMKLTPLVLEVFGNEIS

SMILES | Potency
CCOC(=O)c1ccc(I)cc1 | inactive
O=C1Cc2ccccc2N1c1c(Cl)cccc1Cl | inactive
Clc1ccc(Nc2nnc(Cc3ccncc3)c3ccccc23)cc1 | inactive
C/C=C/C=C/C=O | inactive
CCC1(CO)COCOC1 | inactive
O[C@@H]1CO[C@H]2[C@@H]1OC[C@@H]2O | inactive
CC(C)(C)CC(=O)OCC(=O)[C@@]1(O)CC[C@H]2[C@@H]3CCC4=CC(=O)C=C[C@]4(C)[C@H]3[C@@H](O)C[C@@]21C | inactive
CCC1CO1 (stereo not given) | inactive
O=C(OC(=O)c1ccccc1)c1ccccc1 | inactive
OC1(c2ccccc2)CCNCC1 | inactive
Cc1ccccc1S | inactive
Cc1cscn1 | inactive
CN(C)CCC=C1c2ccccc2C=Cc2ccccc21 | inactive
CCCCCC#CC(=O)OC | inactive
C[C@]1(Cn2ccnn2)[C@H](C(=O)O)N2C(=O)C[C@H]2S1(=O)=O | inactive
CCCC(C(=O)OCCN(CC)CC)(c1ccccc1)c1ccccc1 | inactive
O=c1cc(-c2ccccc2)oc2ccc3ccccc3c12 | inactive
CCC(=O)OC | inactive
CC(=O)c1ccc([N+](=O)[O-])cc1 | inactive
CC1(C)S[C@@H]2[C@H](NC(=O)C(c3ccccc3)S(=O)(=O)O)C(=O)N2[C@H]1C(=O)O (stereo not given in full) | inactive

SMILES | Potency
CNC(=O)c1cnn(-c2nc(N)c3ncn([C@@H]4O[C@H](CO)[C@@H](O)[C@H]4O)c3n2)c1 | inactive
CCOC(=O)c1ccc(OCCN2C[C@H](O)[C@@H](O)[C@H](O)[C@H]2CO)cc1 | inactive
O=C(O)CCc1nc(-c2ccccc2)c(-c2ccccc2)o1 | inactive
CCCCCCCCN | inactive
Oc1c(I)cc(I)c2cccnc12 | inactive
Cc1[nH]cnc1CN1CCc2c(c3ccccc3n2C)C1=O | inactive
CCCCC(CC)COP(=O)(O)O (stereo not given) | inactive
CC(C)(c1ccccc1)c1ccccc1 | inactive
OC[C@H]1O[C@@H](n2cnc3c(=S)nc[nH]c32)[C@H](O)[C@@H]1O | inactive
COc1ccccc1N1CCN(CCCCNC(=O)c2ccc(-c3ccc(C(C)=O)cc3)cc2)CC1 | inactive
C/C=C(/C(=C/C)c1ccc(O)cc1)c1ccc(O)cc1 | inactive
c1ccc2c(c1)CCc1ccccc1N2 | inactive
O=C(Cn1ccnc1[N+](=O)[O-])NCCO | inactive
O=c1[nH]ncc2ccccc12 | inactive
CC(C)C(O)(c1ccc(OC(F)(F)F)cc1)c1cncnc1 (stereo not given) | inactive
C=C(C)[C@@H]1CCC2=CCC[C@@H](C)[C@]2(C)C1 | inactive
CC1(C)[C@H](C(=O)O)N2C(=O)C[C@H]2S1(=O)=O | inactive
O=C=Nc1ccc(Cl)c(Cl)c1 | inactive
Oc1cccc(O)c1O | inactive
C=C1CCC2CC1C2(C)C (stereo not given) | inactive
